TDP1 cell CPT: growth inhibition of DT40 Tdp1-/-;hTDP1 cells with camptothecin (screen for TDP1 inhibitors) | AID 686979 | hit rate 12% among 420,000 | Potency, µM (series often up to 46.2 µM), hits mostly inhibitors | chicken DT40 Tdp1-/-;hTDP1 cells + 20 nM CPT, ATP luminescence, 48 h; note: nearly all actives have a fitted effect of over 55% in size
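Chicken DT40 Tdp1-/- cells complemented with human TDP1, 400 cells/well, exposed to compounds plus 20 nM camptothecin for at least 48 h at 37 C; viability read as ATP content by CellTiter-Glo luminescence.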
IL1B secr inh: inflammasome signaling inhibition, IL-1 beta readout; THP-1 LPS/ATP IL-1B secretion, AlphaLISA, 16 h; hits give low values; activity change, % at 57.5 µM; hit rate 4.7% among 360,000; AID 743279; in the data active = activity change below about -50%; inconclusive = mostly about -30% to -49%
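Secreted IL-1B measured by AlphaLISA bead assay after 16 h compound exposure of THP-1 cells; compounds (final up to 57.5 uM) added 1 h before LPS (250 ng/mL) and ATP (1.25 mM) stimulation; lower signal means less secretion.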
RORgamma inh: inhibitors of mouse ROR gamma transcriptional activity; P51450; Drosophila S2 Gal4-RORgamma UAS-luciferase reporter, 20 h; Potency, µM (series often up to 53.6 µM), actives largely listed as inhibitors; hit rate 5.4% among 310,000; AID 2551; note: nearly all actives have a fitted effect of over 60% in size
Target sequence (P51450 whole entry, looked up, the tested form may be a part): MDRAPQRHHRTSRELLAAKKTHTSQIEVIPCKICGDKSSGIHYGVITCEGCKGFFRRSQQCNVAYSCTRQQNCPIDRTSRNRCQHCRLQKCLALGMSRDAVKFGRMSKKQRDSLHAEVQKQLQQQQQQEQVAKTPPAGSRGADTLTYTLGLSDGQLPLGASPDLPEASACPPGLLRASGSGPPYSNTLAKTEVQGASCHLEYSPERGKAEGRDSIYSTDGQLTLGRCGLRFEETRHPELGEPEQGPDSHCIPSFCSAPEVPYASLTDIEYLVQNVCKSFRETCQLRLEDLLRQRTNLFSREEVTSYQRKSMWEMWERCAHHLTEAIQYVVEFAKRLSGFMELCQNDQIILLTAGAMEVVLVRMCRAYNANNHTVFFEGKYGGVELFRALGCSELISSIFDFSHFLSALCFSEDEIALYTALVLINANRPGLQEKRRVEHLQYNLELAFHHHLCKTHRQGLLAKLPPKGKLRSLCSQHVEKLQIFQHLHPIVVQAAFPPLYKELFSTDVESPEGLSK
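Drosophila S2 cells stably expressing Gal4-DBD/mouse RORγ fusion under metallothionein promoter plus UAS-luciferase; compound 1 h, then 700 uM CuSO4 induction for 20 h at ambient temperature; inhibition read as reduced luminescence.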
ELG1 DNA repair: ELG1-dependent DNA repair inhibition | HEK293T ELG1-luciferase reporter, luminescence, 16 h; DNA damage induced by 5-fluorouridine | Potency, µM (highest dose often 46.1 µM), usual class: inhibitors | hit rate 2.3% among 330,000 | AID 504467; note: nearly all actives have a fitted effect of over 55% in size
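Step one: seed 2,000 cells per well. Step two: pin-transfer compound or DMSO alongside 5-fluorouridine. Step three: incubate 16 hr, 37 °C, 5% CO2. Step four: add ONE-Glo, wait 30 min, read luminescence.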
VP16 counter: Gal4-VP16 reporter inhibition counter-screen | Potency, µM (series often up to 53.6 µM), actives largely listed as inhibitors | hit rate 3.5% among 310,000 | Drosophila S2 Gal4-VP16 UAS-luciferase, luminescence, 20 h;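 note: Gal4-VP16 expression switched on by copper sulfate through the metallothionein promoter; nearly all actives have a fitted effect of over 50% in size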
DT40 TDP1 no CPT: qHTS for Inhibitors of human tyrosyl-DNA phosphodiesterase 1 (TDP1): qHTS in cells in absence of CPT. DT40 Tdp1-/- hTDP1 cells, no CPT, ATP luminescence, 48 h. hit rate 15% among 420,000. Potency, µM (doses to about 46.2 µM), actives largely listed as inhibitors. AID 686978, 2013; note: nearly all actives have a fitted effect of over 55% in size
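DT40 Tdp1-/-;hTDP1 cells, no CPT (DMSO vehicle only), 400 cells/well; compounds pin-transferred; ≥48 hr, 37 °C; CellTiter-Glo 30 min RT dark, luminescence read.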
A number is an active result; – = inactive; ? = inconclusive; · = no result shown; [ ] = dose if it differs, or a comment. Most compounds without a hit are left out; they make up all but 21% or so of the library. Unless noted, calls come from the whole dose curve; as a rule, active = well fitted curve in the direction sought with a large enough effect; inconclusive = small, poorly fitted or top-dose-only effect, or another doubt; inactive = no such curve, though single readings can be large; an effect the other way counts as inactive or inconclusive.

SMILES	TDP1 cell CPT	IL1B secr inh	RORgamma inh	ELG1 DNA repair	VP16 counter	DT40 TDP1 no CPT
COCC(=O)Nc1cc(Sc2ccccc2)ccc1N=C(NC(=O)OC)NC(=O)OC	?	·	–	·	–	?
Cc1ccccc1NC(=O)OCc1ccccc1	–	?	–	?	–	–
C[C@H](CO)N1C[C@H](C)[C@@H](CN(C)Cc2ccc(Cl)c(Cl)c2)Oc2c(NS(=O)(=O)c3cn(C)cn3)cccc2C1=O	–	–	·	–	·	?
COc1ccc(Cl)cc1NC(=O)c1c(NCc2sccc2C)sc2c1CCCC2	?	·	·	·	·	21µM
Cc1noc(C)c1C(=O)N1CCC2(CC1)CN(c1ncccn1)C2	–	·	–	·	–	–
O=C(O)c1ccccc1-c1ccccc1C(=O)Nc1ccc2c(c1)C(O)c1ccccc1-2 (stereo unspecified)	–	–	·	·	·	–
CCc1ccccc1NC(=O)Cn1c(=O)n(Cc2ccco2)c(=O)c2ccccc21	–	·	·	·	·	–
CC(C)c1ccc(NC(=O)CN2C(=O)NC3(CCCCCCC3)C2=O)cc1	21µM	–	·	–	·	21µM
Cc1cc(C)c(C#N)c(N2CCN(CCOc3ccc(Cl)cc3)CC2)n1	–	–	–	18.4µM	–	–
O=C(NCc1ccccc1)/C(=C\c1ccccc1)NC(=O)c1ccco1	–	–	–	–	–	–
Cc1cc(C)cc(N2C(=O)C=CC2=O)c1	0.73µM	-103	·	·	·	0.82µM
CCCCNC(=O)c1ccc2c(c1)N(C)C(=O)c1ccccc1S2	?	–	–	–	–	?
O=c1[nH]c(Cc2ccccc2)nc2c1oc1ccccc12	6.51µM	–	–	–	–	?
Cc1nnc(NC(=O)c2ccc3ccccc3c2)o1	?	-57	0.11µM	–	0.32µM	?
CC1(C(=O)NS(=O)(=O)c2ccc(C#N)cc2)CCN1C(=O)C1(c2ccccc2)CC1 (stereo unspecified)	–	–	·	·	·	–
CCCCn1c(N)c(N(Cc2ccccc2OC)C(=O)CCSC)c(=O)[nH]c1=O	–	–	–	–	–	–
CCCCN1CCC[C@@H]1CNC(=O)c1cc(C#N)c2ccccc2c1OC	?	·	–	·	–	?
O=C(NCc1cccc(Cl)c1)c1cnc(N2CCCCC2)c2ccccc12	16.4µM	·	·	·	·	25.9µM
N#CCC(=O)N/N=C/c1ccc(Sc2nc3ccccc3s2)o1	–	–	?	–	–	–
COc1cc(OC)c(C(=O)OCC(=O)Nc2ccccc2Cl)cc1OC	–	–	–	?	–	–
O=C(N/N=C/c1cn(-c2ccccc2)nc1-c1cccnc1)c1ccccc1	23.1µM	?	5.62µM	?	–	23.1µM
COc1cccc(F)c1C(C[N+](=O)[O-])c1c(N)n(C)c(=O)n(C)c1=O (stereo unspecified)	4.6µM	-100	7.1µM	18µM	11µM	2.3µM
Cc1ccc(NC(=O)c2cc(S(=O)(=O)NC3CCCCC3)ccc2F)cc1Cl	23.1µM	·	·	·	·	20.6µM
S=C1NCN(CCc2ccccc2)CN1	–	–	–	–	–	–
Cc1nc2ccccc2n1CCc1ccccc1	?	–	11.2µM	–	–	?
SMILES	TDP1 cell CPT	IL1B secr inh	RORgamma inh	ELG1 DNA repair	VP16 counter	DT40 TDP1 no CPT
COc1cccc(OCCNCc2ccccc2)c1	?	–	–[1.91 µM]	–	–	18µM
Cc1ccc2ccc(C(Nc3ccccc3)c3ccc(F)cc3)c(O)c2n1 (stereo unspecified)	9.2µM	–	·	·	·	5.8µM
CC(=O)c1ccc(NC(=O)C2CCN(S(=O)(=O)c3ccc4c(c3)N(C(C)=O)CCO4)CC2)cc1	–	–	–	–	–	–
COc1ccc(Nc2nc(CN3CCOCC3)nc3sc4c(c23)CCC(C)C4)cc1OC (stereo unspecified)	·	·	–	6.51µM	–	·
O=C(CO/N=C/c1ccc(Cl)cc1Cl)NNC(=O)c1ccc(Cl)cc1Cl	–	–	0.089µM	–	?	–
FC(F)(F)c1cc(-c2ccco2)nc(N2CCN(c3ccccc3)CC2)n1	–	–	–	?	–	–
CCOC(=O)CNS(=O)(=O)c1cc(-c2nnc(Nc3ccc4c(c3)OCO4)c3ccccc23)ccc1C	?	-102.1	?	?	–	?
CCOC(=O)/C(C#N)=C1/C=C(C)NC(c2ccccc2O)=N1	14.6µM	-63.9	?	–	?	20.6µM
Nc1nc2c(ncn2-c2ccccc2)c(=O)[nH]1	–	–	·	·	·	–

Screening data (PubChem BioAssay)
